This is an account of results in PubChem BioAssay (NCI).

The panel holds about 83,000 compounds, 20% with a hit somewhere; the sample as a whole holds those more often.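 Step 1: grow cells in 96-well plates. Step 2: add test compound at a single concentration. Step 3: incubate 48 h. Step 4: record percent growth.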 Values without a mark were called inactive. The source made the active and inactive calls. Rule for the calls: active = growth percent below 10; inactive = the rest.

Among the test systems are EKVX NSCLC; SN12C renal; UO-31 renal; TK-10 renal; ACHN renal; CAKI-1 renal; A498 renal; CCRF-CEM leukemia; MOLT-4 leukemia; SR leukemia.
Test in all cases: NCI-60 one-dose screen, 48 h (100 = growth as untreated, 0 = no growth, -100 = all killed)
Common to all, as to conditions: 10 µM unless noted

In the case of `CC(C)(C)c1ccc(S(=O)(=O)O)s1`, the growth with EKVX NSCLC is 92.7%; with SN12C renal it was 97.7%; in the assay on UO-31 renal it was 40.1%; with TK-10 renal it was 110%; in the assay on ACHN renal, 96.3%; in the assay with CAKI-1 renal, -3.29% (active). Besides, the growth with A498 renal was 95.4%; in the assay with CCRF-CEM leukemia it was 102%; in the assay with MOLT-4 leukemia it was 76.1%; with SR leukemia, 73.1%.
For `COc1ccc(CCN2CCCN3C2=Nc2ccccc2S3(=O)=O)cc1`, the growth is 45% in the assay on EKVX NSCLC; 53.7% in the assay on SN12C renal; 53.4% with UO-31 renal; 61.1% in the assay with TK-10 renal; 51% in the assay with ACHN renal; 46.5% with CAKI-1 renal. Also, the growth is 0.819% (active) in the assay on A498 renal, 19.4% in the assay on CCRF-CEM leukemia, 24.7% in the assay on MOLT-4 leukemia and 24.5% with SR leukemia.
In the case of `CC(CCC(=O)O)(NC(=O)c1ccc([N+](=O)[O-])cc1)C(=O)O` (stereo unspecified), the growth with EKVX NSCLC is 114%; in the assay with SN12C renal, 107%; in the assay with UO-31 renal, 86.2%; in the assay on TK-10 renal, 106%; with ACHN renal it was 125%; in the assay on CAKI-1 renal, 108%. In addition, the growth in the assay with A498 renal was 108%; in the assay with CCRF-CEM leukemia, 103%; in the assay on MOLT-4 leukemia, 93.6%; in the assay on SR leukemia, 95.7%.
Consider `Fc1ccc(-c2nnc(-c3c(-c4ccc(F)cc4)nc4ncccn34)o2)cc1`, for which the growth with EKVX NSCLC was 108%; with SN12C renal, 104%; in the assay with UO-31 renal, 77.8%; with TK-10 renal it was 111%; with ACHN renal it was 97.8%; in the assay with CAKI-1 renal, 100%. For the same molecule, the growth in the assay with A498 renal was 69.8%; with CCRF-CEM leukemia, 96.7%; in the assay on MOLT-4 leukemia, 83.4%; with SR leukemia, 90.8%.
For `CCC(c1ccccc1)c1noc(CCN(CC)CC)n1` (stereo unspecified), the growth with EKVX NSCLC was 105%; in the assay on SN12C renal, 100%; in the assay on UO-31 renal, 85.5%; in the assay with TK-10 renal it was 96.7%; with ACHN renal, 101%; in the assay with CAKI-1 renal, 94.1%. The growth in the assay on A498 renal is 101%; in the assay with CCRF-CEM leukemia, 48.2%; in the assay with MOLT-4 leukemia it was 83%; in the assay with SR leukemia, 69.2%.
Turning to `Nc1ccc(S(=O)(=O)Nc2ncccn2)cc1`, the growth with EKVX NSCLC was 103%; with SN12C renal it was 103%; in the assay with UO-31 renal, 94.5%; with TK-10 renal it was 114%; in the assay with ACHN renal, 98.6%; in the assay on CAKI-1 renal, 103%. In addition, the growth in the assay with A498 renal is 113%; in the assay with CCRF-CEM leukemia, 101%; with MOLT-4 leukemia it was 106%; with SR leukemia, 103%.
Consider `O=C(CSc1nnc(Nc2ccccc2)s1)NCCc1ccc(F)cc1`, for which the growth was 91.7% with EKVX NSCLC; 103% with SN12C renal; 48.4% in the assay on UO-31 renal; 128% in the assay on TK-10 renal; 107% with ACHN renal; 106% with CAKI-1 renal. The growth with A498 renal was 93.1%; in the assay on CCRF-CEM leukemia, 117%; with MOLT-4 leukemia it was 103%; in the assay with SR leukemia, 164%.
For `O=C1Nc2ccc(F)cc2/C1=C/c1nc(-c2ccc(F)cc2)n2ccccc12`, the growth with EKVX NSCLC was 104%; in the assay on SN12C renal, 98.9%; with UO-31 renal, 93.4%; in the assay on TK-10 renal, 120%; in the assay with ACHN renal, 94%; in the assay on CAKI-1 renal it was 101%. Moreover, the results for the growth in the assay with A498 renal, in the assay with MOLT-4 leukemia and in the assay with SR leukemia were -13.9% (active), 103% and 52.9%, respectively.
Take `c1coc([C@@H]2C[C@@H]3Cc4ccc5ccccc5c4N2O3)c1`: the growth in the assay with EKVX NSCLC is 103%; in the assay with SN12C renal, 108%; in the assay on UO-31 renal it was 75%; with TK-10 renal it was 88.6%; in the assay on ACHN renal, 107%; in the assay with CAKI-1 renal, 84.7%. The figures for the growth in the assay with A498 renal, with MOLT-4 leukemia and with SR leukemia were 90.2%, 73.7% and 88.8%, respectively.
For `NC(=Nc1ccccc1)SCCCCSC(N)=Nc1ccccc1`, the growth in the assay on EKVX NSCLC is 80.4%; in the assay on SN12C renal, 87%; with UO-31 renal it was 31%; in the assay with TK-10 renal, 97.3%; in the assay on ACHN renal, 75.4%; in the assay with CAKI-1 renal, 74.2%. For the same molecule, the growth with A498 renal is 82.3%; in the assay with MOLT-4 leukemia it was 70.3%.
As for `COc1ccc(C(=O)COc2cccc(/C=C3\Oc4ccc5ccccc5c4C3=O)c2)cc1`, the growth is 89.6% in the assay on EKVX NSCLC; 75% in the assay on SN12C renal; -54.4% (active) in the assay on UO-31 renal; 90.1% with TK-10 renal; 97.5% in the assay with ACHN renal; 27.6% with CAKI-1 renal. In addition, the growth with A498 renal is 139%; in the assay on MOLT-4 leukemia, 18.9%; in the assay on SR leukemia, 15.9%.
For the molecule `COC(=O)[C@]12CC[C@@H](C)[C@H](C)[C@@H]1C1=CC[C@@H]3[C@@]4(C)C=C(O)C(=O)[C@@]5(C)COC(=C54)C[C@@]3(C)[C@]1(C)CC2`, the growth is -56.7% (active) in the assay with EKVX NSCLC; -29.9% (active) in the assay on SN12C renal; -50.2% (active) in the assay on UO-31 renal; -62.3% (active) in the assay on TK-10 renal; -71.7% (active) in the assay on ACHN renal; -45.7% (active) in the assay with CAKI-1 renal. The values for the growth with A498 renal, in the assay on MOLT-4 leukemia and with SR leukemia were -78% (active), -72.1% (active) and -68.2% (active), respectively.
For `c1cncc(CNc2ccccc2-c2nnc(Nc3ccc4c(c3)OCO4)o2)c1`, the growth in the assay with EKVX NSCLC is 35.3%; in the assay on SN12C renal, 28.8%; in the assay on UO-31 renal, 40.7%; in the assay with TK-10 renal, 50%; in the assay on ACHN renal it was 32.2%; in the assay on CAKI-1 renal it was 9.02% (active). Further, the figures for the growth in the assay on A498 renal and in the assay on MOLT-4 leukemia were -0.133% (active) and 18.6%, respectively.
For the molecule `CCCCCCCCSc1ncnc2c1ncn2CO`, the growth in the assay with EKVX NSCLC is 55.5%; in the assay with SN12C renal it was 76.4%; in the assay on UO-31 renal, 86.6%; with TK-10 renal, 89.9%; in the assay with ACHN renal it was 81%; in the assay with CAKI-1 renal it was 72.6%. The growth in the assay with A498 renal is 106%; in the assay with MOLT-4 leukemia, 85.8%; in the assay with SR leukemia, 115%.
